This experiment deals with VDR:RXRa (NR concentration 270 nM, RXRa partner concentration 90 nM). Put plainly: PBM binding z-score (relative to random genomic background probes); higher = stronger binding; sequences stand for … in GC…GCGATTGACAGCGTAGAATGAAGG
The procedure:
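Protein-binding microarray (Agilent 4x180K custom design, double-stranded 60-nt probes: 5' GC cap, 34-nt variable region, 24-nt constant primer region; full probe sequence given). Purified or IVT nuclear receptor:RXRα heterodimers (3:1 NR:RXRα, mostly 270:90 nM) or homodimers were incubated for 1 h in PBS with 2% milk and no ligand, then detected with Alexa488 antibodies. Fluorescence from o1-orientation probes (~5 replicates averaged) was converted to z-scores against 500 random hg19 background probes. Variable regions are seed direct-repeat (DR0–DR5) sites, all their single-nucleotide variants and half-site ablations.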
Consider AGAATGAGGTTACCAAAGATCACGGAAACGCTTG, for which the PBM binding z-score is 1.97.

Sequence ATCGAAAGGTCGAGGTCAGTATAGAGAAAGGGAA registered a PBM binding z-score of 4.49.

Sequence TCAGACAGATGAAGGTAACTCAGGTACGCAGTCG returned a PBM binding z-score of 0.608. The same measure for GCTTGTAGATCAAGGTTAAGAAGGACTAAGCTAA: 0.438; for CCTGCTAGGTCAATAGTCAGCTAAAGCAGCTCGC: 0.487; for ATCGAAAGGGCGACGAGGTGAGTATACACCGTTT: 1.32. Regarding TCTTGTACATCAGCAGGTTAAGAAAGCTGGCCAA, the PBM binding z-score stood at 0.622.

In turn, CGTCCATGGTCAAGGTCAGTGAAAGAGACTCGAA came in with a PBM binding z-score of 1.51.

Regarding ATCGAAAGGTCGTGAGGTGAGGATACAGAAAGGC, the PBM binding z-score was found to be 3.46. The figure for CGTCAAAGTTCAAGATAACGTAACAGAAAGCAGC is 3.2.

CCTGCTAGGTCTTGGTCAGCTAATCTACAGTATG: the PBM binding z-score is -0.434. The figure for CGTCCTAGGTCATAGGAGGTCAGTGAAGACAGAT is 5.59; for TCGAGTAGGTTAGTCGGGGCATTCACCCAACATA it is 2.41. The sequence CCTAGCAGGCCAGGGTCCCTCAAGCATTTCGCTT registered a PBM binding z-score of -0.596.

Sequence GCATATAGGTATTACAAGGTGAAAGTCCGATTGT returned a PBM binding z-score of 0.134. The same measure for TCATATAGGTAAACAGGTGAAAGTGCGTAAGTTA: 1.29; for TCGAGTAGGTTACCAATGGGGGATTCAGCTTTCT: 0.83. For CCTGCTAGGTCAATGGTCAGATAAAGCAGCTCGC, the PBM binding z-score is 0.927. The figure for TAACCTAGGTCATGCGGGCCAGTATAGTGTCGGC is 3.55; for TTACCAAGGTGAGAGGTCGTTGATGCACGCCTTG it is 2.25; for TCATATAGGTAATACAGGAGAAAGTCGGCATCTA it is 0.996. As for AATCCAGGGTCATCGTAGGCCAGAGTACGCACAG, the PBM binding z-score amounted to 5.32.

As for GCTAGTTGGTCAGTGAAAGGTCACACACCGGTCG, the PBM binding z-score is 4.14. The figure for TCTTATAGGTAAAAGGTGAAAGTCGGTGTGGTAA is 1.66; for ATCTCTAGGTAACCAAGTTCAGAGAATGCCGAAC it is 4.26; for CCTATTAGTTGACCCTAAGGGCAACCGAAGCTCG it is 3.74. The same measure for CTCGAAAGGTCGTGCTGAGGTGAGTATACCAAAC: 3.85; for ATACCAAGGTGAACGTGAGGTCGTTGATACTAAC: 4.41; for TTACCAAGGTGAAAAGTCGTTGATGCACGCCTTG: 0.0875. Take CCTAGCAGGCCAATCAGGGTCACTCAAGGCTTGA: the PBM binding z-score worked out at 3.66. For the sequence AGAATGAGGTAAAGATCAGGGAAACAGAATACAT, the PBM binding z-score is 0.0577. The same measure for TCGAGCAGGTTACCAATGGGGCATTCAGCTTTCT: 0.08; for GCTCGTTGGTCAGTAAAAGGTCACACACCGGTCG: 4.26; for TCATATAGGTAAACAGGTGAAGGTCCGTAAGTTA: 0.989.

For ATCGAAACGTCGAAGGTGAGTATACCCACCCGAA, the PBM binding z-score is -0.229. In turn, TCTTGTAGAGCAAGCAGGTTAAGAAAGCCTGAGT displayed a PBM binding z-score of -0.323. The same measure for ATCTCTAGTTAACAAGTTCAGTGAAAGAGAGGAC: 2.52; for ACAGACAGGTGATGAAAGTAACTCAGGCTATCAT: -0.184. The same measure for CCAACTAGGTCACAGAGGTCAAAGTCCGTGCGTA: 7.88; for CCTACTGGGCCATTCAGGGGTCATTGATCATATG: 4.82.

(Values after the supplement of paper PMC6555819.)
